The list is not random: actives were taken first. Their share in the collection is about 2.4%.
D2 PAM-1 – Beta-Arrestin HTS for Positive Allosteric Modulators of the Human D2 Dopamine Receptor: Potentiators; DiscoveRx D2 beta-arrestin cells, luminescence, 90 min; 100% = 57 uM dopamine signal; AID 624464, 2012; D(2) dopamine receptor (Homo sapiens), P14416; potentiation, % (concentration not given with the values); hit rate 0.23% among 360,000; in the data active means potentiation above about 50%; inconclusive means mostly about 30% to 49%
Target sequence (P14416 whole entry, looked up): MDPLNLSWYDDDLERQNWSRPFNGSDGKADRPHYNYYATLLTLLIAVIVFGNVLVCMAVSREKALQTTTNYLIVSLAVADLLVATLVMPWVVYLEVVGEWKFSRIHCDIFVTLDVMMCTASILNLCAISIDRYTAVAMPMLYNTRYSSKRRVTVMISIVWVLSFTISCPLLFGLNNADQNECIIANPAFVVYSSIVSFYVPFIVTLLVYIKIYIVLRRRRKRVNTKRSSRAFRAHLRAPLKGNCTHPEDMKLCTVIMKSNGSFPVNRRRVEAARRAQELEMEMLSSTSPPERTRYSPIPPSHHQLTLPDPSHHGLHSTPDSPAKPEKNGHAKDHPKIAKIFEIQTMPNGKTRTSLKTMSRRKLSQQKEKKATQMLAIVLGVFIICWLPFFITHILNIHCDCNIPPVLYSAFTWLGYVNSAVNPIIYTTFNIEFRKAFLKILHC
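PathHunter D2 cells, attached overnight at 37 deg C, received compound in DMSO plus dopamine at EC20 (50 nM final) for 90 min at 37 deg C. Beta-arrestin recruitment was read as luminescence after 1 h with detection reagent at ambient temperature.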
D2 PAM-2 – HTS Assay for Positive Allosteric Modulators of the Human D2 Dopamine Receptor: Primary Screen for Potentiators. D(2) dopamine receptor (Homo sapiens), P14416. HEK293 T-REx D2, calcium flux, EC20 dopamine potentiation. potentiation, % at 10 µM. hit rate 0.34% among 340,000. AID 485347, 2010;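 active means potentiation over 3 SD above the plate norm, cut at about 30% in these data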
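Tetracycline-induced HEK293 T-REx cells force-coupled to calcium signalling expressed D2; compounds were pin-added after a 10 s baseline, read kinetically 180 s, then an EC20 dopamine challenge followed with a further 180 s calcium read.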
D2 antagonist – HTS Assay for Allosteric Antagonists of the Human D2 Dopamine Receptor: Primary Screen for Antagonists | D(2) dopamine receptor (Homo sapiens), P14416 | AID 485344, 2010 | HEK293 TREx D2 cells, calcium flux, dopamine EC80 | hit rate 2% among 340,000 | inhibition, % at 10 µM; in the data active means inhibition above about 30%; inactive means below that, where a call was filed
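Tetracycline-induced HEK293 T-REx cells expressing D2 force-coupled to calcium signalling were dye-loaded, exposed to compound for 180 s, then challenged with an EC80 of dopamine; calcium flux was followed kinetically for a further 180 s.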
D2 ag-1 – HTS Assay for Allosteric Agonists of the Human D2 Dopamine Receptor: Primary Screen for Agonists; HEK293 T-REx D2 cells, calcium flux agonist mode; activation, % at 2 µM; hit rate 0.53% among 340,000; AID 485358, 2010;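 active means activation over 3 SD above normal in the single-dose calcium agonist read, cut at about 30% in these data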
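Agonism scored from kinetic calcium signal (1 read/sec, 180 s) following compound pin transfer, after a 10 s baseline. Cells: HEK293 Trex line expressing inducible D2 receptor coupled to calcium, dye-loaded after overnight culture at 30 C.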
D2 ag-2 – Beta-Arrestin HTS for Positive Allosteric Modulators of the Human D2 Dopamine Receptor: Agonists; AID 624465, 2012; hit rate 0.084% among 360,000; D(2) dopamine receptor (Homo sapiens), P14416; DiscoveRx PathHunter D2 beta-arrestin, luminescence, 90 min; 100% = 57 uM dopamine signal; activation, % (test concentration not listed); in the data active means activation above about 40%; inconclusive means between about 15% and that limit
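DiscoveRx PathHunter D2 beta-arrestin cells (2,100/well) attached overnight, then compound-stimulated 90 min at 37 C in HBSS/10 mM HEPES/0.1% Tween-20 buffer; beta-galactosidase complementation read by luminescence after 1 h at ambient temperature. Dopamine 57 uM final (EC100) as control.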
Of the large screens only hits and unclear results are named; the others gave an inactive call.

COc1ccc(C(C)NC(=O)C2CCN(CCCc3ccccc3)CC2)cc1OC (configuration not stated)	none (no result: D2 PAM-2, D2 antagonist, D2 ag-1)
Cc1cc(C)c2c(n1)nn1c(NCCCn3ccnc3)cc(C)nc21	D2 PAM-2 33.8 (no result: D2 PAM-1, D2 ag-2)
CCOC(=O)c1cc(-c2ccc(F)cc2)n(CCC(=O)Nc2nc3cc(C)c(C)cc3s2)c1C	none (no result: D2 PAM-1, D2 antagonist, D2 ag-2)
CCc1ccc(CN(C)C(=O)c2cc(S(=O)(=O)N3CCOCC3)ccc2N2CCCC2)cc1	none
Cc1nn(-c2ccccc2)c(C)c1/C=C/C(=O)OCC(=O)Nc1ncc(Cl)cc1Cl	none
FC(F)(F)c1ccc(Cl)c(N/N=C/c2ccc(N3CCOCC3)s2)c1	D2 PAM-1 72.3, D2 ag-2 inconclusive (no result: D2 PAM-2, D2 antagonist, D2 ag-1)
O=C(COC(=O)/C=C/c1ccc(S(=O)(=O)N2CCOCC2)cc1)NCc1ccc(Cl)cc1	D2 antagonist 47
CC(=O)Nc1ccc(C(=O)COC(=O)c2cccs2)c(F)c1	D2 antagonist 35
O=S(=O)(Nc1ccc(-c2cn3c(n2)SCC3)cc1)c1cc(F)ccc1F	none (no result: D2 PAM-2, D2 antagonist, D2 ag-1)
CCCCNc1nc2c(c(=O)n(C)c(=O)n2C)n1CC(O)COc1ccccc1C (configuration not stated)	none (no result: D2 PAM-1, D2 antagonist, D2 ag-2)
COc1ccccc1N1CCN(Cc2ccc(OC)c(OC)c2OC)CC1	D2 antagonist 81
COc1ccc(CN2CCN(Cc3ccc4ccccc4c3)CC2)cc1OC	none
CCCCOC(=O)C1=C(C)NC(=O)NC1c1cccc([N+](=O)[O-])c1 (configuration not stated)	none
CC(=O)N1c2ccc(S(=O)(=O)N3CCC(C(=O)N4CCCC(C)C4)CC3)cc2CC1C (configuration not stated)	none
COc1ccc(NC(=O)Cc2c(C(=O)O)n(C)c3ccccc23)cc1OC	D2 PAM-2 32
COc1ccccc1N1CCN(Cc2nc(N)nc(Nc3ccc(C)c(Cl)c3)n2)CC1	D2 antagonist 55 (no result: D2 PAM-2)
CCN(CC(=O)Nc1cc(Cl)ccc1C)C(=O)COc1ccccc1F	D2 antagonist 39.9
Clc1cc(Br)ccc1OCCn1ccnc1	none
CCOC(=O)C1(Cc2ccccc2C(F)(F)F)CCN(C2CCC2)CC1	D2 antagonist 32.1
CCOc1ccccc1NC(=O)N(Cc1ccc(C)o1)C1CCN(C(C)=O)CC1	none (no result: D2 PAM-1, D2 antagonist, D2 ag-2)
NC(=O)NC(=O)CN1C(=O)NC2(CCOc3ccccc32)C1=O (configuration not stated)	none
COc1ccc(Cl)cc1NC(=O)NCC1CCN(C(=O)OC(C)(C)C)CC1	D2 antagonist 95
CN1CC(=O)N(CC(=O)NC2CCCCC2)C1=O	none (no result: D2 PAM-2, D2 antagonist, D2 ag-1)
CCc1ccccc1OCCCN1CCCC1	none (no result: D2 antagonist, D2 ag-1)
COc1ccc(OCCN2CCN(C(=O)c3ccc(OC(F)F)c(OC)c3)CC2)cc1	none
O=C(Cc1ccccc1)N1CCN(C(=O)c2cccs2)CC1	none
CNC(=O)c1nn(-c2ccccc2)ccc1=O	none
CC1CCN(S(=O)(=O)c2ccc3c(c2)N(CC(=O)NC(C)c2ccccc2)C(=O)CS3)CC1 (configuration not stated)	none (no result: D2 PAM-1, D2 antagonist, D2 ag-1, D2 ag-2)
CCN(CC)c1ccc(NC2=C(Cl)C(=O)c3ccccc3C2=O)cc1	D2 PAM-1 59.5
CC1CCCN(CCCOc2ccccc2-c2ccccc2)C1 (configuration not stated)	D2 antagonist 73.4
COc1ccc(-n2nc(C(N)=O)c(O)cc2=O)cc1	D2 antagonist 32
N/C(=N\OC(=O)c1ccccc1Cl)c1cccc([N+](=O)[O-])c1	D2 ag-2 60
CCc1cccc(NC(=O)C(c2ccccc2)N2Cc3ccccc3C2=O)c1 (configuration not stated)	none (no result: D2 PAM-1, D2 antagonist, D2 ag-2)
COc1ccc(NC(=O)CCN2C(=O)c3ccc([N+](=O)[O-])cc3C2=O)c(OC)c1	D2 PAM-1 56.3, D2 ag-2 inconclusive
CCN(CC)c1ccc2cc(C(N)=O)c(=O)oc2c1	none
CC1CCn2c(nc3cc(C(=O)NCc4ccc(F)cc4)ccc32)C1 (configuration not stated)	none (no result: D2 PAM-1, D2 antagonist, D2 ag-2)
CC1OC(OC2C(OC3C(O[C@H]4CC[C@]5(C)C6C=C[C@]78OC[C@@]9(CC[C@@H](C)[C@H](C)C97)[C@H](O)C[C@@]8(C)[C@]6(C)CC[C@H]5C4(C)C)OC(C)C(O)C3O)OC(CO)C(O)C2O)C(O)C(O)C1O (some centres not stated)	D2 antagonist 31.6, D2 ag-1 43.0 (no result: D2 PAM-1, D2 ag-2)
COc1cc(NC(=O)c2nnn(CC(=O)Nc3cc(C)ccc3C)c2N)cc(OC)c1	none (no result: D2 PAM-1, D2 antagonist, D2 ag-2)
CCN1CCCC1CNC(=O)c1cc2ccc(OC)cc2[nH]1 (configuration not stated)	none
OCCN1CCN(C(=S)c2ccc(Br)cc2)CC1	D2 antagonist 54.7
O=C(COC(=O)C1CCN(S(=O)(=O)c2cc([N+](=O)[O-])ccc2Cl)CC1)Nc1ncc(Cl)cc1Cl	D2 PAM-1 70.4
Cc1csc(=O)n1CCC(=O)OCC(=O)Nc1ccc(C(N)=O)cc1	none
O=c1[nH]c(=O)n(C2CCCO2)cc1F (configuration not stated)	D2 antagonist 32.1
O=C(CN(C(=O)c1csnn1)c1ccccc1F)NCc1ccc2c(c1)OCO2	none
O=C(CCN1CCCCC1)Nc1cccc(Br)c1	D2 antagonist 55
COc1ccc(N2C(=O)CSC2c2cccc(OC)c2OC)cc1 (configuration not stated)	D2 antagonist 50.7
S=C(Nc1cc(Cl)cc(Cl)c1)NC1CCN(Cc2ccccc2)CC1	D2 antagonist 72
CCOC(=O)c1cc(NC(=O)CN2CCCC2)cc(C(=O)OCC)c1	D2 PAM-2 36
COc1ccc(CC(=O)Nc2ccccc2C(=O)N2CCOCC2)cc1	D2 antagonist 43.5
COc1ccccc1OCCCCN1CCCCC1	none (no result: D2 antagonist, D2 ag-1)
CCOC(=O)c1cnn(CCOC(=O)Cc2cccs2)c1NC(=O)Cc1cccs1	D2 antagonist 33.5
Cc1oc(-c2cccc(F)c2)nc1CN1CCCCC1CCn1cccn1 (configuration not stated)	D2 antagonist 45
O=C(COc1ccccc1F)NC1CCN(Cc2ccccc2)CC1	D2 antagonist 48
CC(=O)O[C@H]1C[C@@]2(O)[C@@H](OC(=O)c3ccccc3)C3[C@@](C)([C@@H](O)C[C@H]4OC[C@@]34OC(C)=O)[C@@H](O)[C@H](OC(C)=O)C(=C1C)C2(C)C (some centres not stated)	none
COc1ccc(NC(=O)Cn2ccn(Cc3ccccc3)c(=O)c2=O)cc1Cl	none (no result: D2 PAM-1, D2 antagonist, D2 ag-2)
CCc1ccc(C2CC(c3ccccc3)Nc3nc(N)nn32)cc1 (configuration not stated)	none
